# Measured values as given in PubChem BioAssay AID488857 (Sanford-Burnham Center for Chemical Genomics, 2010).
# About 560 (40%) of roughly 1,400 compounds were called active. So high a share suggests a set chosen from earlier hits. Some of the results follow. Values without a mark were called inactive.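 How the source made its calls: active means mean inhibition over duplicate tests at 10 µM above 50%; inactive means the rest.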
# Assay: ASC/caspase-1 reporter retest in S. cerevisiae at one dose, specificity check for NALP1 project (AID 488857)
# Details: S. cerevisiae ASC/Caspase-1, beta-galactosidase luminescence, 24 h; at 10 µM; stronger effect = higher value
row,SMILES,inhibition
1,O=C(Nc1ccccc1)N1CCc2ccccc2C1,71.7% (active)
2,CCCCCC(=O)Nc1ccc2oc(-c3cccnc3)nc2c1,58.5% (active)
3,O=C(Nc1nc(-c2ccncc2)cs1)c1ccc(S(=O)(=O)N2CCOCC2)cc1,39.9%
4,CSc1ccc2c(c1)N(CCC1CCCCN1C)c1ccccc1S2 (stereo not drawn),81.8% (active)
5,CCCN1CCN(CCCNC(=O)CCNC(=O)Cn2ccc3ccccc3c2=O)CC1,35.4%
6,Cc1ccc(S(=O)(=O)N(C)C)cc1NC(=O)Nc1ccccc1F,24.1%
7,Cn1cccc1/C=N/N1CCN(Cc2ccc(Cl)cc2)CC1,51.9% (active)
8,CCOc1ccc(CNC(=O)c2cc3oc4ccccc4c3n2C)cc1,32.7%
9,CC1CCCC(C)N1C(=O)CN1CCN(c2nc(-c3ccc(F)cc3)cs2)CC1 (stereo not drawn),44.5%
10,Nc1nc(-c2ccco2)nn1S(=O)(=O)c1ccccc1,21.7%
11,CC1=C(C(=O)Nc2ccc(Cl)cc2)C(c2ccncc2)C(C#N)=C(SCC(N)=O)N1 (stereo not drawn),30.2%
12,c1ccc(-c2c[nH]c3[n+]2CCCCC3)cc1,52.4% (active)
13,C=CCc1cc(Cl)ccc1OCCNCCCOC,48.5%
14,COc1ccc(Nc2cc(C)c3ccc(O)cc3n2)cc1,98.1% (active)
15,O=C(O)c1ccccc1SC1CC(=O)N(c2ccccc2)C1=O (stereo not drawn),34.5%
16,O=C(c1ccccc1)c1ccc(OCC(O)CNC2CCCc3ccccc32)cc1 (stereo not drawn),38.8%
17,O=C(N/N=C/c1cccc(F)c1)c1c(O)c2ccccc2[nH]c1=O,38.5%
18,CC1=C(C(=O)Nc2ccc(Cl)cc2)C(c2ccco2)NC(=O)N1 (stereo not drawn),15.8%
19,O=C1C=CC(=O)N1CCCCCCN1C(=O)C=CC1=O,73.7% (active)
20,CCOc1cc(CNCc2ccncc2)cc(Br)c1OCc1ccc(F)cc1,67.8% (active)
21,O=C1C=CC(=O)N1c1ccc(N2CCCCC2)cc1,68.2% (active)
22,O=C(CSc1nnnn1C1CCCCC1)N1c2ccccc2Sc2ccccc21,39.5%
23,Cc1ccc(S(=O)(=O)c2nc(Nc3ccccc3)sc2Cl)cc1,69.3% (active)
24,C=CCCCCc1nc2ccccc2c(=O)n1N,36.1%
25,CC1CCN(CCOc2ccc(Cl)c(Cl)c2)CC1,56.5% (active)
26,Cc1nc2cc(C(=O)NCc3ccc4c(c3)OCO4)ccc2n1-c1ccc(Br)cc1,58.9% (active)

row,SMILES,inhibition
1,O=c1cc(CSc2ccc(Cl)cc2)[nH]c2[nH]n(-c3ccccc3)c(=O)c12,42.8%
2,COc1ccc(C2SCC(=O)N2CCCN(C)C)cc1 (stereo not drawn),39.6%
3,Cc1nc2c(=O)n(C)c(=O)n(C)c2nc1Cl,25.6%
4,COc1ccccc1C/C(N)=N/OC(=O)c1cccc([N+](=O)[O-])c1C,41.5%
5,CNC(=O)c1ccsc1NC(=O)c1sc2ccccc2c1Cl,58.8% (active)
6,CN(C)CCNC=C(C(=O)Nc1ccc(Cl)cc1Cl)C(=O)Nc1ccc(Cl)cc1Cl,36%
7,Cc1nc(-c2ccccc2)sc1C(=O)CSc1ccccc1,46.5%
8,CCCCCCCCCCCCCCCC[n+]1cccc(C(=O)N(CC)CC)c1,93.2% (active)
9,CCc1cccc2c(C(=O)COC(=O)c3ccccc3)c[nH]c12,43.6%
10,COc1ccc(CNC(=O)CCNS(=O)(=O)c2ccc(C)cc2)cc1,43.1%
11,COCCNC(=O)CCc1ccc(S(=O)(=O)Nc2ccc(C)cc2)cc1,25.9%
12,Cc1c(Cl)sn(-c2ccc(Cl)cc2)c1=O,84.5% (active)
13,Cc1sc(NC(=O)c2cc3ccccc3oc2=O)c(C(=O)OC(C)C)c1-c1ccccc1,36%
14,CC(=O)Nc1sc2c(c1-c1nc3ccccc3s1)CCN(C(C)C)C2,98% (active)
15,NC(=O)/C=C\C(=O)Nc1cccc(C(F)(F)F)c1,72.8% (active)
16,N#Cc1ccc(Oc2nc(Nc3ccc(F)cc3)nc(N3CCCC3)n2)cc1,37.5%
17,OC(COCc1ccc2c(c1)OCO2)CN1CCN(Cc2ccccc2)CC1 (stereo not drawn),35.2%
18,CCN1/C(=C/c2ccc3ccc(C)cc3[n+]2CC)Sc2ccccc21,84.9% (active)
19,CCOC(=O)/C(=C/c1ccc(OC(=O)c2ccccc2)cc1)C(C)=O,59.9% (active)
20,CC(C)c1ccc(CN2CCN(C(=O)CCl)CC2)cc1,35.6%
21,CC(C)(C)OC(=O)NCCCCCc1nnc(SCc2ccccc2)o1,71.4% (active)
22,COc1ccc(N(CCC#N)S(=O)(=O)c2ccc(Cl)cc2)cc1,26.1%
23,Cc1ccccc1OCC(=O)Nc1cccc(N(C)S(C)(=O)=O)c1,34.6%
24,CC1(C)CC(=O)C2=C(C1)OC(N)=C([N+](=O)[O-])C2c1cccs1 (stereo not drawn),39.2%
25,CC(C)N1CCC2(CC1)N=C(c1ccc3c(c1)OCO3)CC(c1cc(Cl)ccc1O)N2 (stereo not drawn),74.5% (active)
26,C/C(=N/Nc1ccc([N+](=O)[O-])cc1)c1ccc(C)cc1C,50.2% (active)

row,SMILES,inhibition
1,CNC(=S)N/N=C/c1cc(Br)cc(Br)c1O,85.5% (active)
2,CCc1cccc(C)c1NC(=S)NCCc1c(C)[nH]c2ccc(C)cc12,44.8%
3,C=CCNC(=O)/C(C#N)=C/c1c(C)nn(-c2ccccc2)c1Cl,69.8% (active)
4,Cc1noc(C)c1S(=O)(=O)N1CCC(C(=O)N2CCC(N3CCCCC3)CC2)CC1,23.3%
5,CN1CCN(C(=S)Nc2ccc(Cl)c(Cl)c2)CC1,31.7%
6,S=C(NC1CCCCC1)NN(c1ccccc1)c1ccccc1,53.4% (active)
7,CSc1sc(C(=O)N2CCc3ccccc32)cc1S(=O)(=O)C(C)C,30%
8,Cc1n[nH]c(C)c1S(=O)(=O)N1CCN(C2CCCCC2)CC1,32.4%
9,CCc1cccc(OCCN2CCCC2)c1,41.1%
10,CCCC(=O)c1ccc(-c2ccccc2)cc1,57.2% (active)
11,Cc1ccc(C(C[N+](=O)[O-])c2c(N)n(C)c(=O)n(C)c2=O)cc1 (stereo not drawn),98.2% (active)
12,N#CC(C#N)=C1C=CC=CN1/C(=C\c1ccccc1Cl)C(=O)c1ccccc1,17.6%
13,O=C(CSc1nc(-c2ccccc2)cs1)Nc1cccc([N+](=O)[O-])c1,75.8% (active)
14,COc1ccc(-c2csc(N3C(=O)C4C5c6ccccc6C(c6ccccc65)[C@@H]4C3=O)n2)cc1 (stereo partly drawn),34.7%
15,O=C1C2C(C(=O)N1/N=C/c1cc(Br)cc([N+](=O)[O-])c1O)C1C=CC2C12CC2 (stereo not drawn),66.2% (active)
16,COC(=O)c1c(NC(NC(=O)C(C)C)C(Cl)(Cl)Cl)sc2c1CCC2 (stereo not drawn),33.2%
17,CC(C)C(NC(=O)CN1C(=O)c2ccccc2S1(=O)=O)C(C)C,33.5%
18,C/C(=N\N1CCN(c2ccc(Cl)cc2)CC1)c1ccco1,36.9%
19,O=C(Nc1cccc(O)c1)c1noc2c1CCc1ccccc1-2,87% (active)
20,CC(C)CCN(C(=O)Nc1ccccc1)C(C)c1cccs1 (stereo not drawn),42.2%
21,Cc1ccccc1Nc1cc(C)c2c(O)cccc2n1,77.8% (active)
22,CCOC(=O)c1c(C)[nH]c(N=Nc2cccc(C)c2)c1C,46.2%
23,CSc1ccc(C(=O)C2CCCN(C(=O)c3ccc4c(c3)no[n+]4[O-])C2)cc1 (stereo not drawn),19.9%
24,O=C(COc1ccc(Cl)cc1)Nc1ccc2c(c1)CCC2,71.5% (active)
25,CC(C)OC(=O)COc1ccc(-c2ccccc2)cc1,47.1%
26,O=S(=O)(CC(CN1CCCC1)N1CCCC1)c1ccc2ccccc2c1 (stereo not drawn),30.2%

row,SMILES,inhibition
1,Cc1ccc2nc(N(CCCN(C)C)C(=O)c3sc4ccccc4c3Cl)sc2c1,31.8%
2,C=CCOc1ccc2ccccc2c1/C=N/O,64.3% (active)
3,COC(=O)c1ccc(NC(=O)CN2C(=O)CNC2=O)cc1,30.4%
4,O=C(NCCCn1ccnc1)c1ccc(Br)o1,24.1%
5,CC(=O)c1c(C)oc2c1C(=O)c1ccccc1C2=O,74.2% (active)
6,CCOc1ccc(NC(=O)c2csc3c2CCCC3)cc1,70.2% (active)
7,Cc1ccc2sc(N(CCCN(C)C)C(=O)CCS(=O)(=O)c3ccccc3)nc2c1C,92.2% (active)
8,CCOC(=O)C1=NN(C(=O)c2ccc(C)cc2)C(O)(c2ccc(Cl)cc2)C1 (stereo not drawn),50.6% (active)
9,O=C1OC(/C=C/c2ccc(Cl)cc2)=NC/1=C/c1ccco1,39.5%
10,CCOC(=O)c1ccc(N2C(=O)C=CC2=O)cc1,82.3% (active)
11,CC/C(=N\NC(=O)c1ccccc1Cl)c1ccc(Br)s1,38.1%
12,O=C(Cn1c(=O)oc2ccccc21)Nc1ccc(Cl)cc1,33.4%
13,C1CCC(C(CC2CCCCN2)C2CCCCC2)CC1 (stereo not drawn),39.9%
14,CCOC(=O)c1ccc(NC(=O)CC2Sc3ncnn3C2=O)cc1 (stereo not drawn),64.7% (active)
15,C=CCn1c(=O)c2ccc(C(=O)NCc3ccccc3)cc2n(Cc2ccccc2Cl)c1=O,36.4%
16,O=C(COC(=O)C1(c2ccccc2F)CCCC1)N1CCOCC1,27.1%
17,CCc1ccc(NCc2nc(-c3ccccc3)no2)cc1,57.2% (active)
18,CCCc1nc2ccc(NC(=O)c3ccco3)cc2c(=O)n1Cc1ccccc1Cl,40.2%
19,COc1cccc(CN(C)CC(=O)Nc2cccc(S(N)(=O)=O)c2)c1OC,32.5%
20,Cc1ccc(C(=O)/C=C/c2ccc3c(c2)OCO3)o1,32.1%
21,Cc1cccc(Oc2nc(CN3CCOCC3)nc3sc4c(c23)CCCC4)c1,75.2% (active)
22,O=C(c1ccc(Cl)c([N+](=O)[O-])c1)N(c1ccccn1)c1ccccn1,23.8%
23,CCN(C(=O)COC(=O)c1cccnc1Nc1cccc(C(F)(F)F)c1)C1CCS(=O)(=O)C1 (stereo not drawn),29.9%
24,Oc1c(Br)cc(Br)cc1C=Nc1ccc2c(c1)OCO2,64.6% (active)
25,CCn1c(SCC(=O)Nc2oc(-c3ccccc3)c(-c3ccccc3)c2C#N)nnc1-c1cc(OC)cc(OC)c1,25.9%
